Experimental data: PubChem BioAssay AID430 (Sanford-Burnham Center for Chemical Genomics, 2006)
Values joined by “and” are separate entries in the source; they are usually repeats but may differ in a detail not shown here. Identical values can stand only once. The campaign covered roughly 63,000 compounds. About 1,100 (1.7%) were called active. Cut-off read from the data, not from the text of the source: active = cytotoxicity above about 50%; inactive = the rest. This excerpt belongs to a sample that is enriched for actives. Entries with a potency or affinity are not part of this list. Some compounds were tested as several samples or in several runs, with calls that do not always agree.

Experiment: HPDE-C7 pancreatic duct cell viability loss – fluorescence, HTS (AID 430);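 note: cells exposed to compound for 48 hours before viability readout; 0% = vehicle and 100% = reference cytotoxic drug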
Settings: HPDE-C7 pancreatic duct cells viability, at 10 µM, stronger effect = higher value
For `O=C(Nc1cccnc1)c1c(O)c2c(n(Cc3ccccc3)c1=O)CCCC2`, the cytotoxicity was 1% (inactive).
In the case of `CCn1nc(-c2cccs2)nc2c(=O)n(C)c(=O)nc1-2`, the cytotoxicity is reported as 114% (active).
With `CCn1nc(-c2ccccc2)nc2c(=O)n(C)c(=O)nc1-2` the cytotoxicity was 119% (active).
For `C=Cn1ccnc1P(=S)(c1ccn(C)c1)c1nccn1C=C`, the cytotoxicity was 7.8% (inactive).
For `O=C(COc1ccccc1)N1CCN(C/C=C/c2ccccc2)CC1`, the cytotoxicity was 1.6% (inactive).
For `CCCCn1c(=O)c(C(=O)Nc2nc3ccccc3[nH]2)c(O)c2ccccc21`, the cytotoxicity was 15.2% (inactive).
In the case of `CN(C)CP(=O)(Nc1ccccc1)N(C)C` (stereo not given), the cytotoxicity is reported as -14.4% (inactive).
With `CCCCNC(=O)c1c(N)n(CCCOC)c2nc3ccccc3nc12` the cytotoxicity was 24.4% (inactive).
With `COc1cccc(OC)c1C1=NCC(=O)Nc2c1oc1ccc(Br)cc21` the cytotoxicity was 72.5% (active).
For `COc1ccc(Cn2c(N)c(C(=O)NCc3ccco3)c3nc4ccccc4nc32)cc1OC`, the cytotoxicity was 2.8% (inactive).
With `O=c1[nH]c(=O)n(C2CCCCCC2)c(O)c1C=NCCCN1CCOCC1` the cytotoxicity was 2.2% (inactive).
For `C=CCN1C(=O)CSc2ccc(C(=O)N3CCC4(CC3)OCCO4)cc21`, the cytotoxicity was -17.9% (inactive).
For `Nc1c(C(=O)NCCN2CCOCC2)c2nc3ccccc3nc2n1Cc1ccco1`, the cytotoxicity was 5.7% (inactive).
For `CC(C)=CCC12CN3CCN(CC(C3)C1=O)C2`, the cytotoxicity was -7.6% (inactive).
For `COc1ccc(C2SCC(=O)Nc3c2c(=O)[nH]n3C2CCCCC2)cc1` (stereo not given), the cytotoxicity was -0.7% (inactive).
With `CCC(=NCc1cccnc1)c1c(O)n(C2CCCCC2)c(=O)[nH]c1=O` the cytotoxicity was -32.8% (inactive).
In the case of `CCCCc1nc(N2CCNCC2)c(C#N)c2c1CSC(C)(C)C2`, the cytotoxicity is reported as 52.3% (active).
With `O=C1NC(=O)C2(Cc3c(nc4ccccn4c3=O)N3CCCCCC32)C(=O)N1Cc1ccccc1` (stereo not given) the cytotoxicity was 48.1% (inactive).
With `O=c1cccc2n1CC1CC2CN(Cc2ccc3c(c2)OCO3)C1` (stereo not given) the cytotoxicity was -17.1% (inactive).
For `O=C(Cn1ncc2ccccc21)N1CCC2(CC1)OCCO2`, the cytotoxicity was -19.4% (inactive).
For `O=C(Cc1ccccc1)OCCN1CCCCC1`, the cytotoxicity was 0.7% (inactive).
For `CC(=NCCCN1CCOCC1)c1c(O)[nH]c(=O)[nH]c1=O`, the cytotoxicity was 3.3% (inactive).
In the case of `COc1ccc2nc(NC(=O)CCc3nc(C4=CCN(C)CC4)no3)sc2c1`, the cytotoxicity is reported as -12.4% (inactive).
In the case of `CCCCn1c(N)c(C(=O)NCCN2CCOCC2)c2nc3ccccc3nc21`, the cytotoxicity is reported as 1.4% (inactive).
For `NC(=O)C1(N2CCCCC2)CCN(Cc2ccccc2)CC1`, the cytotoxicity was -8.8% (inactive).
With `Cc1cccc(N2CCc3c2nc2ccccc2c3N)c1` the cytotoxicity was 24.2% (inactive) and 50.1% (active).
In the case of `Cn1c2ccccc2c2c(C(=O)N3CCC4(CC3)OCCO4)cn(C3CCCCC3)c(=O)c21`, the cytotoxicity is reported as -1.3% (inactive).
In the case of `CCCCc1nc2ccccc2c(=O)n1-c1ccc(O)cc1`, the cytotoxicity is reported as -5.1% (inactive).
For `COCCOC(=O)c1c(N)n(Cc2ccco2)c2nc3ccccc3nc12`, the cytotoxicity was 17.4% (inactive).
For `Cn1c(O)c(/C=N/c2ccccn2)c(=O)n(C)c1=O`, the cytotoxicity was -18.2% (inactive).
With `CCCCCn1c(N)c(C(=O)NCCN2CCOCC2)c2nc3ccccc3nc21` the cytotoxicity was 10.6% (inactive).
For `COc1ccc(C(=O)C(C)(C)NO)cc1`, the cytotoxicity was -9.5% (inactive).
For `CCCCn1c(=O)c(C(=O)Nc2cnccn2)c(O)c2ccccc21`, the cytotoxicity was 60.1% (active).
In the case of `O=C(C(Cc1ccccc1)NS(=O)(=O)c1cccc2nsnc12)N1CCC2(CC1)OCCO2` (stereo not given), the cytotoxicity is reported as -4.1% (inactive).
For `CCCCCn1c(=O)c(C(=O)NCc2ccncc2)c(O)c2ccccc21`, the cytotoxicity was 60.6% (active).
In the case of `O=c1c(C=NCCN2CCNCC2)c(O)n(C2CCCCC2)c(=O)n1C1CCCCC1`, the cytotoxicity is reported as 62.8% (active).
With `O=C(CN1C(=O)CN=C(c2ccccc2Cl)c2cc(Cl)ccc21)NCc1ccco1` the cytotoxicity was 2.5% (inactive).
In the case of `COc1ccc(C2NCc3ccc4c(c3-n3cccc32)OCO4)cc1OC` (stereo not given), the cytotoxicity is reported as -0.1% (inactive).
In the case of `COC(=O)c1cc2c(s1)=NC=NP=2(N1CCOCC1)N1CCOCC1`, the cytotoxicity is reported as -14.1% (inactive).
With `CC12CCCCC1N(O)CN2O` (stereo not given) the cytotoxicity was -2.3% (inactive).
For `CCCCN1C(=O)NC(=O)C2(Cc3c(nc4c(C)cccn4c3=O)N3CCc4ccccc4C32)C1=O` (stereo not given), the cytotoxicity was 13.9% (inactive).
In the case of `CCCCOc1ccc(CN2CCN(CCO)CC2)cc1`, the cytotoxicity is reported as 23.7% (inactive).
For `COc1cc(OC)cc(-n2nc(C(=O)N3CCC4(CC3)OCCO4)c3ccccc3c2=O)c1`, the cytotoxicity was -1.5% (inactive).
With `C[C@@]1(CO)[C@H](O)CC[C@@]2(C)[C@H]1CC[C@H]1C[C@@H]3C[C@@]12CC[C@]3(O)CO` the cytotoxicity was 82.5% (active).
In the case of `COc1ccc(Cn2c(N)c(C(=O)NCc3ccco3)c3nc4ccccc4nc32)cc1`, the cytotoxicity is reported as 69.5% (active).
For `Cc1cccc(OC(=O)N2CCOCC2)c1`, the cytotoxicity was -0.2% (inactive).
For `O=c1[nH]c(=O)n(Cc2ccccc2)c(O)c1C=NCCN1CCNCC1`, the cytotoxicity was -11.2% (inactive).
For `Cc1nc2c(c(C)nn2-c2ccccc2)c(C)c1CCC(=O)N1CCC2(CC1)OCCO2`, the cytotoxicity was -12.1% (inactive).
With `CCCCn1c(O)c(C(CC)=NCc2ccc3c(c2)OCO3)c(=O)[nH]c1=O` the cytotoxicity was 10% (inactive).
With `COc1ccc(CC2c3cc(OC)c(OC)cc3CCN2C)cc1OC` (stereo not given) the cytotoxicity was 3.5% (inactive).
With `CCCCCn1c(=O)c(C(=O)Nc2ccncc2)c(O)c2ccccc21` the cytotoxicity was 68.6% (active).
For `CCOC(=O)c1c(N)n(CCN2CCCCC2)c2nc3ccccc3nc12`, the cytotoxicity was 9.2% (inactive).
In the case of `Cc1cc(NC(=O)COC(=O)c2c(C)nn(Cc3ccccc3Cl)c2Cl)no1`, the cytotoxicity is reported as 3.7% (inactive).
In the case of `CC1(C)C(C(=O)NCc2ccco2)C1(C)C`, the cytotoxicity is reported as -21.5% (inactive).
For `Cc1nc2ccc(Cl)cn2c1P(=S)(N1CCOCC1)N1CCOCC1`, the cytotoxicity was -4.2% (inactive).
In the case of `CCC(=Nc1ccccc1NC(C)=O)c1c(O)n(C)c(=O)n(C)c1=O`, the cytotoxicity is reported as 41.8% (inactive).
In the case of `O=C(O)C(O)(c1ccccc1)C1CCCC1` (stereo not given), the cytotoxicity is reported as 13.6% (inactive).
In the case of `CNCC(O)c1cccc(OC(=O)c2ccccc2C)c1` (stereo not given), the cytotoxicity is reported as -3.3% (inactive).
For `CCCCn1c(=O)c(C(=O)Nc2ccccc2S(N)(=O)=O)c(O)c2ccccc21`, the cytotoxicity was -2.2% (inactive).
With `OCCNc1c2c(nc3ccccc13)CCCC2` the cytotoxicity was -2.4% (inactive).
For `COc1ccc2c(c1)CC1(CN2C)C(=O)NC(=O)N(c2ccc(C)cc2)C1=O` (stereo not given), the cytotoxicity was 5.9% (inactive).
With `CCOC(=O)c1cc2c(cn1)[nH]c1ccccc12` the cytotoxicity was 30.4% (inactive).
With `COc1cc(OC)c(OC)cc1CNC(C)C(O)c1ccccc1` (stereo not given) the cytotoxicity was 2.2% (inactive).
In the case of `CCc1nc2ccccc2c(=O)n1-c1cccc(OC)c1`, the cytotoxicity is reported as 18.7% (inactive).
In the case of `Cc1cccc(-c2nc3ccccc3c(=O)n2-n2cccc2)c1`, the cytotoxicity is reported as 19.1% (inactive).
In the case of `C=CCn1c(O)c(C(C)=NCc2cccnc2)c(=O)[nH]c1=O`, the cytotoxicity is reported as 8.9% (inactive).
For `CCc1nc(N2CCNCC2)c(C#N)c2c1CSC(C)(C)C2`, the cytotoxicity was 37.6% (inactive).
With `COc1ccc(CCNC(=O)c2c(N)n(CCN3CCOCC3)c3nc4ccccc4nc23)cc1` the cytotoxicity was 62.9% (active).
With `CCCCCCn1c(N)c(C(=O)NCCN2CCOCC2)c2nc3ccccc3nc21` the cytotoxicity was 72.1% (active).
With `COCCOC(=O)c1c(N)n(Cc2ccc(OC)cc2)c2nc3ccccc3nc12` the cytotoxicity was -32.4% (inactive).
For `N#Cc1ccc(N2CCNCC2)c(F)c1`, the cytotoxicity was 8.7% (inactive).
For `O=C(c1ccc(CS(=O)(=O)c2ccccc2)o1)N1CCC2(CC1)OCCO2`, the cytotoxicity was -2.7% (inactive).
In the case of `O=c1c2ccccc2nc(-c2cccs2)n1-c1cnccn1`, the cytotoxicity is reported as 2.1% (inactive).
For `CCCCCCn1c(=O)c(C(=O)Nc2c(C)n(C)n(-c3ccccc3)c2=O)c(O)c2ccccc21`, the cytotoxicity was 51.8% (active).
For `O=C1CN=C(c2ccccc2)c2oc3ccc(Br)cc3c2N1`, the cytotoxicity was -10.4% (inactive).
With `NCCc1c[nH]c2ccc(F)cc12` the cytotoxicity was -7.7% (inactive).
In the case of `CNCC(O)c1ccc(O)cc1` (stereo not given), the cytotoxicity is reported as 50.6% (active).
For `C=CCN1C(=O)C2(C(C(=O)OCC)=C(N)Oc3ccccc32)c2c1c1ccccc1oc2=O` (stereo not given), the cytotoxicity was 5.2% (inactive).
For `CCCCCCn1c(O)c(C=Nc2c(C)n(C)n(-c3ccccc3)c2=O)c(=O)[nH]c1=O`, the cytotoxicity was 5.3% (inactive).
For `CCOc1ccc(C2SCC(=O)Nc3c2c(=O)[nH]n3C2CCCCCC2)cc1` (stereo not given), the cytotoxicity was -18.2% (inactive).
With `c1ccc2c(c1)[nH]c1cnccc12` the cytotoxicity was 72.4% (active).
For `O=c1[nH]c(=O)n(CCc2ccc(F)cc2)c(O)c1C=NCCCn1ccnc1`, the cytotoxicity was -19.6% (inactive).
With `Cc1nc2ccccc2c(=O)n1-c1cccc(O)c1` the cytotoxicity was 3.6% (inactive).
In the case of `NCCCP(=O)(O)CCc1ccccc1`, the cytotoxicity is reported as -5.8% (inactive).
For `CCOc1ccccc1C1SCC(=O)Nc2c1c(=O)[nH]n2C(CC)CC` (stereo not given), the cytotoxicity was -4% (inactive).
In the case of `CCC(=NCc1ccc2c(c1)OCO2)c1c(O)n(C2CCCCC2)c(=O)[nH]c1=O`, the cytotoxicity is reported as 64.4% (active).
With `Cc1nnc2ccc(N3CCN(C)CC3)nn12` the cytotoxicity was -0.1% (inactive).
In the case of `CSc1ccc(CNC2CN3CCC2CC3)cc1` (stereo not given), the cytotoxicity is reported as -5.8% (inactive).
In the case of `Fc1ccc2c(c1)nnn2C1CCN(Cc2nnnn2C2CCCCC2)CC1`, the cytotoxicity is reported as -8% (inactive).
For `c1cc2n(c1)-c1c(ccc3c1OCO3)CNC2c1ccc2c(c1)OCO2` (stereo not given), the cytotoxicity was 29.3% (inactive).
For `CC(=NCc1cccnc1)c1c(O)n(Cc2ccccc2)c(=O)[nH]c1=O`, the cytotoxicity was -13.3% (inactive).
With `CC(CCc1ccccc1)NC(C)C(O)c1ccc(O)cc1` (stereo not given) the cytotoxicity was 8.9% (inactive).
With `O=C(c1cc(-c2cccnc2)nc2ccc(Cl)cc12)N1CCC2(CC1)OCCO2` the cytotoxicity was 4.7% (inactive).
With `COc1ccc2[nH]cc(CCN(C)C)c2c1` the cytotoxicity was -6% (inactive).
For `COc1ccc(C2NCc3ccc4c(c3-n3cccc32)OCO4)cc1O` (stereo not given), the cytotoxicity was 63.9% (active).
For `CCCCc1ccc2[nH]cc(CCN)c2c1`, the cytotoxicity was 62.3% (active).
With `Nc1c(C(=O)NCc2ccco2)c2nc3ccccc3nc2n1Cc1ccc(F)cc1` the cytotoxicity was 80.9% (active).
In the case of `Cc1ccc(-c2nc(CS(=O)CC(=O)N3CCC4(CC3)OCCO4)c(C)o2)cc1` (stereo not given), the cytotoxicity is reported as 1.6% (inactive).
With `O=c1[nH]c(=O)n(CCC2=CCCCC2)c(O)c1C=NCCCn1ccnc1` the cytotoxicity was -30.8% (inactive).
In the case of `c1ccc2c3c([nH]c2c1)CNCC3`, the cytotoxicity is reported as -4.7% (inactive).
For `CC(=O)C1=C(C)OC(N)=C(C(=O)OC(C)C)C12C(=O)Nc1ccccc12` (stereo not given), the cytotoxicity was -8.9% (inactive).
With `COc1ccc(C2SCC(=O)Nc3c2c(=O)[nH]n3C2CCCCCC2)cc1` (stereo not given) the cytotoxicity was 90.9% (active).
For `CCCCCCn1c(=O)c(C(=O)Nc2ccncc2)c(O)c2ccccc21`, the cytotoxicity was 37.2% (inactive).
For `O=C(Nc1ccncc1)c1c(O)c2ccccc2n(Cc2ccccc2)c1=O`, the cytotoxicity was -2.4% (inactive).
In the case of `CCCCCn1c(=O)c(C(=O)NCc2ccccn2)c(O)c2ccccc21`, the cytotoxicity is reported as 2.6% (inactive).
